# Compound activity: PubChem, Center for Chemical Genomics, University of Michigan
# Dicer processing = inhibitors of Dicer pre-microRNA processing, primary screen, biochemical, cat-ELCCA, chemiluminescence; Endoribonuclease Dicer (Homo sapiens), Q9UPY3; cat-ELCCA pre-miR-21 Dicer processing; stronger effect = higher value; z-score at 25 µM; hit rate 6% among 47,000; AID 1347074, 2019; in the data active = z-score above about 3, passing the limit was not always enough;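 also: plate controls were vehicle for no effect and no enzyme for full effect; higher signal means more uncleaved substrate so more Dicer inhibition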
# Target sequence (Q9UPY3 whole entry, looked up): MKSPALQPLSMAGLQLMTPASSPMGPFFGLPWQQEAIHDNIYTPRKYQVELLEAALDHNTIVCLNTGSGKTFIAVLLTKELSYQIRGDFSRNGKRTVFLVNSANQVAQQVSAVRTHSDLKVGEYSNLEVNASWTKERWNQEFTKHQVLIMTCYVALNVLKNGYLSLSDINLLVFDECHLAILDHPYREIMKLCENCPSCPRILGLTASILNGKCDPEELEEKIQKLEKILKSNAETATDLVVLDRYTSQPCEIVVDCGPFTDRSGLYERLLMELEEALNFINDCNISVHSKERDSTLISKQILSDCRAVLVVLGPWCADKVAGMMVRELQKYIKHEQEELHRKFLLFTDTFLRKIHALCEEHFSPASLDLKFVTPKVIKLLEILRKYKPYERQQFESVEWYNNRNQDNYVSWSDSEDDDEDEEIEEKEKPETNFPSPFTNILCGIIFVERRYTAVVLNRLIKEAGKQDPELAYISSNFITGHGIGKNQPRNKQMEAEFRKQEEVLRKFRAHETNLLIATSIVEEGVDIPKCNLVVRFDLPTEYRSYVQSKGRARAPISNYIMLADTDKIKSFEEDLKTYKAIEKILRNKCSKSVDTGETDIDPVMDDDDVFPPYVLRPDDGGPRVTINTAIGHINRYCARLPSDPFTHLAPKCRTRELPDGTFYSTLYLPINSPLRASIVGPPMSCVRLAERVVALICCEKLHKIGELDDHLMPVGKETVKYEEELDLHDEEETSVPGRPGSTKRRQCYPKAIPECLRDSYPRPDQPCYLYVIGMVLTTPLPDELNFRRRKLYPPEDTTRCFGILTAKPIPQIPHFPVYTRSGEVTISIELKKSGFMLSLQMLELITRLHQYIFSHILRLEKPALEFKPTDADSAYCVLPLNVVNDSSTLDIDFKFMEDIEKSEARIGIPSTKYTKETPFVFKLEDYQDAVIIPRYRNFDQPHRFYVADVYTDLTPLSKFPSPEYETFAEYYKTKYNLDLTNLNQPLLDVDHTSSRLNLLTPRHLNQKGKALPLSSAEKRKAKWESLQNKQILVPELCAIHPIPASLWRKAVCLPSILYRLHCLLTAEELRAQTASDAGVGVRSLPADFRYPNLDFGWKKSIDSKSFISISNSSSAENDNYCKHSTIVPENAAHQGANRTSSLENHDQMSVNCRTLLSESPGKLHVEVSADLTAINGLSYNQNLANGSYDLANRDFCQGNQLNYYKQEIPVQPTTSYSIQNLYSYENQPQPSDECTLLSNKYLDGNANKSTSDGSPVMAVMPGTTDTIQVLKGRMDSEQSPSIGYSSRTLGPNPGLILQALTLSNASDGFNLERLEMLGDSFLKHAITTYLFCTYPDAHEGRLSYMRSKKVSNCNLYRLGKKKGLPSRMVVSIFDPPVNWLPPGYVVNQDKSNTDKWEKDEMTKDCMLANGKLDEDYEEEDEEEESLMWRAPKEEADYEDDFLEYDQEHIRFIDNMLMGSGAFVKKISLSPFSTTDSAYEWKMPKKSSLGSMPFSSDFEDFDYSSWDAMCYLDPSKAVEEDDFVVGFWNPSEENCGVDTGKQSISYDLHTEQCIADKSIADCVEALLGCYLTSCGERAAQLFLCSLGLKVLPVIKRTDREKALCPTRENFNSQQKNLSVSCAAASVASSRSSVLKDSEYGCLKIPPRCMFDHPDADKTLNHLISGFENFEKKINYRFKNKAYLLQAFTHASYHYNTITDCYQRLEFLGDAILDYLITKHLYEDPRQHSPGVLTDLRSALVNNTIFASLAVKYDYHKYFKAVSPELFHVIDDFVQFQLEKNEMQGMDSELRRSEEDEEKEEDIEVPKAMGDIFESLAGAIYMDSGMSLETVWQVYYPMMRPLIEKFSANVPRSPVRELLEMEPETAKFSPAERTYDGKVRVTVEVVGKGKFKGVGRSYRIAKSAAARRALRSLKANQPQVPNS
# Starred values were filed as active, the others as inactive. Shown is part of a subset that was picked to be rich in hits.
SMILES,Dicer processing
CCOC(=O)c1c[nH]c2cc(F)c(F)cc2c1=O,1.1
COc1ccc(-c2cc(C(F)(F)F)n3nc(N)nc3n2)cc1OC,5.5*
N#Cc1c(NC(=O)c2ccc(Cl)cc2)sc2c1CCCC2,1.4
Cc1cc(Cl)cc2c1C(=O)/C(=C\c1ccccc1O)S2,5*
COc1ccc(C2CC(c3cc(Cl)ccc3O)=NN2)cc1OC (stereo unspecified),4.4*
CCOC(=O)c1cc(CC)sc1NC(=S)Nc1ccccc1C(F)(F)F,-0.97
CCCOC(=O)C1=C(C)NC2=C(C(=O)CC(C)(C)C2)C1c1ccccn1 (stereo unspecified),0.05
COC(=O)Cc1ccc(N2C(=O)c3cccnc3C2=O)cc1,-2.3
CCOc1ccc(S(=O)(=O)n2cnc3ccccc32)cc1,4.7*
Cc1ccc(N2CC(O)=C(c3nc4ccccc4c(=O)[nH]3)C2=N)c(C)c1,-0.23
CC(=O)N1Cc2ccccc2S12OC(=O)c1ccccc12 (stereo unspecified),-0.84
NC(CCc1nc2ccccc2[nH]1)C(=O)O (stereo unspecified),-0.22
CCc1cc2c(=O)c(-c3nc4ccccc4s3)coc2cc1OC(C)=O,2.7
CC(C)(C)c1ccc(-c2nc(NC(=O)CSc3nnc4ccccn34)ns2)cc1,3*
Cc1nc(N2CCN(c3ccccc3)CC2)nc2c1C(=O)CC(C)C2 (stereo unspecified),0.21
FC(F)(F)c1cccc(NC(=S)Nc2cccc(C(F)(F)F)c2)c1,0.22
Clc1ccc(-c2csc(N/N=C\c3[nH]ncc3Br)n2)cc1,3
O=S(=O)(Nc1ccccc1Cl)c1ccc(F)cc1,-0.45
COc1cc(NC(=O)C(=O)NC2CC(C)(C)NC(C)(C)C2)c(OC)cc1Cl,1
CC(=O)c1cc(-n2nc3ccccc3n2)c(O)c(-n2nc3ccccc3n2)c1O,-0.08
O=S(=O)(Nc1nc2ccccc2nc1Nc1ccc(Cl)cc1)c1ccccc1,0.86
Cc1nnc(N2C(=O)c3oc4ccccc4c(=O)c3C2c2cccc(OCc3ccccc3)c2)s1 (stereo unspecified),-0.16
CCCCOC(=O)c1c(C)n(S(C)(=O)=O)c2ccc(NS(C)(=O)=O)cc12,1.5
CCOc1ccc2c(c1)C(=O)C(c1cc(=O)c3ccccc3[nH]1)C2=O (stereo unspecified),6.1*
O=C(O)CCC1CCCC(CCC(=O)O)C1=O (stereo unspecified),-0.71
SMILES,Dicer processing
O=C(CSc1nc(-c2ccco2)cc(C(F)(F)F)n1)NC1CCCCC1,-0.68
COC(=O)c1c(NC(=O)c2cc(OC)cc(OC)c2)sc2c1CCC2,0.77
CCOC(=O)CC(=O)CSc1nc(C)c(C)c(C)c1C#N,0.68
O=C(CC1(O)C(=O)Nc2ccccc21)c1ccc(Br)cc1 (stereo unspecified),0.37
CCOc1ccc(C2C3=C(CC(C)(C)CC3=O)Nc3nc(-c4ccc(OC)cc4)nn32)cc1 (stereo unspecified),0.71
Cc1c(C)c(C)c(CSC2=NCC(C)N2)c(C)c1C (stereo unspecified),4*
Cc1cc(C)nc(N/C=C2\C(=O)c3sccc3N(C)S2(=O)=O)n1,-0.52
O=C(/C=C(/CC(=O)c1ccccc1)c1ccccc1)c1ccc(F)cc1,0.71
Nc1c(-c2ccc(Cl)cc2)cnc2c(-c3ccccc3)cnn12,3.1*
COc1ccc(-c2noc(CSc3nc4ccccc4[nH]3)n2)c(OC)c1,1.4
COc1ccccc1NC(=O)Nc1cc(C)nn1C,-1.7
O=C(O)CCSc1nc2ccccc2n1Cc1ccccc1,1.4
CC(C)NC(=O)c1cnn2c1NC(c1ccc(Br)cc1)CC2C(F)(F)F (stereo unspecified),5.8*
O=c1c2cnn(-c3ccccc3)c2ncn1/N=C/c1ccc(OCc2ccccc2)cc1,-0.77
COc1ccc(-c2cc(-c3ccc(Br)cc3)n3ncnc3n2)cc1OC,-0.53
Cc1ccc(S(=O)(=O)Nc2cccc(-c3nnc(Cc4cc(F)cc(F)c4)o3)c2)cc1,0.28
N/C(=N\OC(=O)N1CCOCC1)c1cccc(C(F)(F)F)c1,-0.49
O=C(N/N=C/c1cccc2ccccc12)N/N=C/c1cccc2ccccc12,0.7
COc1cc(C2c3c(oc4ccccc4c3=O)C(=O)N2c2ccc(C)cn2)ccc1O (stereo unspecified),4.3*
O=C(NCCCn1ccnc1)c1sc2ccccc2c1Cl,-0.58
COc1ccc(C2C=C(c3ccc(Cl)cc3)NC(=O)C2C#N)cc1 (stereo unspecified),4.4*
O=C(Nc1nc(-c2ccccc2)ns1)c1ccc(Br)cc1,0.36
c1cnc2nc(SCc3ccc(CSc4nc5ncccc5[nH]4)cc3)[nH]c2c1,0.03
COc1ccc(OC)c(C2C(C(=O)OC3CCCCC3)=C(C)NC3=C2C(=O)CC(C)(C)C3)c1 (stereo unspecified),0.89
CCOC(=O)COc1nc(C)cc(C)c1C#N,-1.6
SMILES,Dicer processing
CC(c1ccccc1)n1c(SCC(=O)c2cc(-c3ccccc3)no2)n[nH]c1=O (stereo unspecified),-3.1
C=CCN1C(=O)C2(/C(=C(/O)c3ccc(Cl)cc3)C(=O)C(=O)N2CC2CCCO2)c2ccccc21 (stereo unspecified),0.42
Clc1ccc(C2=NN3COc4ccccc4C3C2)cc1 (stereo unspecified),2.1
Cn1c(=O)c2c(-c3ccccc3)n3c4ccccc4nc(-c4ccncc4)c3c2n(C)c1=O,0.25
C=CCN1C(=O)C2(/C(=C(/O)c3ccc(OCC)cc3)C(=O)C(=O)N2CCN(C)C)c2ccccc21 (stereo unspecified),-0.01
CCc1ccc(C(=O)CSc2nc3nc(C)cc(C)c3c(=O)[nH]2)cc1,0.63
CCOC(=O)c1c(NC(=S)NCc2ccccc2)sc2c1CCC(C)C2 (stereo unspecified),-0.88
COc1ccc(OCCCC(=O)Nc2nc3ccc(S(C)(=O)=O)cc3s2)cc1,-2.4
CC1=C(C(=O)OCC2CCCO2)C(c2ccc(OCc3ccccc3)cc2)C2=C(CCCC2=O)N1 (stereo unspecified),0.06
CSc1ccc(C2c3c(oc4ccccc4c3=O)C(=O)N2c2nncs2)cc1 (stereo unspecified),1.4
COc1ccc(OCC(O)Cn2c(NC3CCCCC3)nc3c2c(=O)n(C)c(=O)n3C)cc1 (stereo unspecified),3.3*
CCOc1ccc(S(=O)(=O)n2c(C)nc3ccccc32)cc1,1.9
Cc1ccc2ccc(C(Nc3ccccn3)c3ccc(F)cc3)c(O)c2n1 (stereo unspecified),5.6
O=C(Nc1ccc(Cl)cc1)c1nn2c(c1Cl)NC(c1ccco1)CC2C(F)(F)F (stereo unspecified),3.8*
Cc1ccc(C)c(S(=O)(=O)Nc2cc(Cl)c3oc(=O)sc3c2)c1,12*
CN(C)CCOC(=O)c1ccc(C(=O)c2ccccc2)cc1,0.18
O=C1c2cccc3cccc(c23)C(=O)N1CCCc1nnc(S)n1-c1ccccc1,2.7
CCN(CC)CCOc1c(Br)ccc2c1sc1nc3n(c(=O)c12)CCC3,4.1*
